Among the test systems are RIOK1; RIOK2; RIOK3; RIPK1; RIPK2; RIPK4; RIPK5; ROCK1; ROCK2; ROS1.
Common to all, as to conditions: concentration: 1 μM, replicates: in singlicate; n = 1

Structures are written as SMILES.
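Also: KINOMEscan kinase panel screen.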

Consider `Cl.Cl.NCC(NC(=O)c1cc(-c2ccccc2)c(-c2ccnc3[nH]ccc23)s1)c1ccccc1` (centres unmarked) [GSK1321561], for which the “%Inh” value in the experiment on RIOK1 stood at 69%; with RIOK2 it was 45%; in the experiment with RIOK3, 88%; in the experiment with RIPK1, 24%; in the experiment on RIPK2, 24%; with RIPK4 it was 0%. For the same compound, the “%Inh” value is given as 0% in the experiment on RIPK5, 99.8% with ROCK1, 98.9% in the experiment with ROCK2 and 19% in the experiment on ROS1.
Turning to `COc1cccc(C(=O)Nc2cccc(Oc3ccc4nc(NC(=O)C5CC5)cn4n3)c2)c1`, the “%Inh” value in the experiment on RIOK1 stood at 55%; with RIOK2, 0%; in the experiment on RIOK3, 39%; in the experiment with RIPK1, 20%; in the experiment on RIPK2, 50%; in the experiment on RIPK4, 0%. The “%Inh” value with RIPK5, with ROCK1, with ROCK2 and in the experiment on ROS1 was 0% in each case.
On to `O=C(Nc1n[nH]c2nc(-c3ccc(O)cc3)ccc12)C1CC1` [SB-710363], for which the “%Inh” value in the experiment with RIOK1 worked out at 47%; with RIOK2 it was 0%; in the experiment with RIOK3, 46%; with RIPK1, 2%; in the experiment with RIPK2 it was 0%; with RIPK4, 39%. Besides, the “%Inh” value in the experiment on RIPK5, in the experiment with ROCK1, in the experiment on ROCK2 and in the experiment with ROS1 was 0% in each case.
For the compound `COc1cc(Nc2nccc(N3CCC(NC(=O)Nc4cccc(C(C)=O)c4)C3)n2)cc(OC)c1OC` (centres unmarked) [GSK1379753], the “%Inh” value in the experiment on RIOK1 was found to be 73%; with RIOK2, 0%; in the experiment with RIOK3, 65%; with RIPK1 it was 9%; in the experiment with RIPK2 it was 22%; in the experiment with RIPK4, 48%. In addition, the “%Inh” value with RIPK5 was 0%; in the experiment on ROCK1 it was 25%; in the experiment on ROCK2 it was 7%; in the experiment on ROS1 it was 30%.
On to `COc1ccc(Nc2nccc(NCCNC(=O)c3cc4ccccc4s3)n2)cc1` [GSK1379896], for which the “%Inh” value was determined as 19% with RIOK1; 0% with RIOK2; 0% in the experiment on RIOK3; 0% with RIPK1; 12% in the experiment on RIPK2; 0% in the experiment with RIPK4. Besides, the “%Inh” value in the experiment with RIPK5 came to 7%; in the experiment on ROCK1, 13%; in the experiment with ROCK2, 28%; in the experiment on ROS1, 9%.
`Cc1cccc(NC(=O)Nc2ccc(Oc3ncnc4ccn(C)c34)cc2)c1`: the “%Inh” value with RIOK1 is listed as 0%; in the experiment on RIOK2, 0%; with RIOK3, 24%; in the experiment with RIPK1, 0%; with RIPK2 it was 11%; in the experiment on RIPK4 it was 0%. Also, the “%Inh” value with RIPK5 came to 5%; with ROCK1, 0%; in the experiment on ROCK2, 0%; with ROS1, 0%.
In the case of `Cc1ccc(S(=O)(=O)Nc2ccc(Nc3nccc(Nc4cccc5[nH]ncc45)n3)cc2)cc1` [GSK581271], the “%Inh” value amounted to 78% in the experiment on RIOK1; 40% with RIOK2; 34% in the experiment on RIOK3; 5% in the experiment on RIPK1; 69% in the experiment with RIPK2; 0% in the experiment on RIPK4. The “%Inh” value in the experiment on RIPK5 was 0%; in the experiment with ROCK1, 0%; in the experiment on ROCK2, 8%; in the experiment with ROS1, 25%.
In the case of `c1ccc(Oc2ccc(Nc3ccnc4cc(-c5ccc(CNCCN6CCOCC6)o5)ccc34)cc2)nc1` [GW567145], the “%Inh” value was found to be 0% in the experiment on RIOK1; 0% with RIOK2; 0% in the experiment on RIOK3; 0% with RIPK1; 93.5% with RIPK2; 0% in the experiment on RIPK4. Besides, the “%Inh” value turned out to be 1% in the experiment with RIPK5, 4% in the experiment on ROCK1, 40% with ROCK2 and 0% with ROS1.
Regarding `COc1cc(Nc2ncc3c(C)nc(-c4cc5ccccc5[nH]4)n3n2)cc(OC)c1OC` [GW869516], the “%Inh” value in the experiment on RIOK1 stood at 35%; in the experiment with RIOK2, 0%; in the experiment on RIOK3 it was 23%; with RIPK1, 26%; in the experiment on RIPK2 it was 6%; in the experiment on RIPK4, 0%. In addition, the “%Inh” value in the experiment with RIPK5, in the experiment with ROCK1, with ROCK2 and with ROS1 was 0% throughout.
As to `COc1cc(Nc2nccc(-c3c(-c4cccc(NC(=O)c5c(F)cccc5F)c4)nn4ccccc34)n2)cc(OC)c1OC` [GSK323521], the “%Inh” value with RIOK1 is given as 34%; with RIOK2, 14%; with RIOK3, 0%; in the experiment with RIPK1, 93.9%; in the experiment with RIPK2, 79%; in the experiment with RIPK4, 0%. Besides, the “%Inh” value in the experiment with RIPK5 was 67%; in the experiment with ROCK1, 0%; with ROCK2 it was 6%; in the experiment on ROS1 it was 0%.
`CN1CCN(Cc2cccc(-c3ccc4c(Nc5ccc(Oc6ccccc6)cc5)ccnc4c3)c2)CC1` [GW578342]: the “%Inh” value stood at 21% with RIOK1; 0% in the experiment on RIOK2; 32% with RIOK3; 0% in the experiment on RIPK1; 98.6% in the experiment with RIPK2; 0% in the experiment with RIPK4. Moreover, the “%Inh” value in the experiment on RIPK5 is on record as 0%; in the experiment on ROCK1, 25%; in the experiment with ROCK2 it was 20%; with ROS1, 0%.

(Values after paper PMC5540273 (PLoS ONE, 2017).)
